Test [1] can be described thus: Stat Signaling Pathway (AID 446; active means well fitted curve in either direction with a large enough effect, not every such curve was filed as active;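 further: ME-180 cervical cancer cells given 40 pM IL-6 alongside compound; SIE-controlled beta-lactamase reporter measured as 460/530 nm FRET emission ratio; on the % scale 0 is the no-effect control and ±100 the full control effect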). Summed up:
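ME-180 SIE-bla cells; overnight plating; cpd + IL-6 40 pM, 5 h, 37 C; LiveBLAzer 2.5 h RT; 460/530 nm emission ratio. Normalized to 300 pM IL-6 and 125 nM JAK inhibitor controls.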

Test [2] has as its target Glucocorticoid receptor (Homo sapiens) (UniProt P04150). Put plainly: GR-GFP Redistribution (AID 450;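 active means compounds whose dose series gives a full or clear partial fitted curve of increased nuclear translocation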; further: potency means the concentration at half of the fitted maximal effect). The following applies: U2OS GR-GFP nuclear translocation, laser cytometry, 2 h.
In test [3] the target is Rap guanine nucleotide exchange factor 3 (Homo sapiens) (UniProt O95398). The test can be described thus: Confirmatory qHTS for antagonist of cAMP-regulated guanine nucleotide exchange factor 3 (EPAC1) (AID 1645880). Further: nearly all actives have a fitted effect of over 55% in size. Further: potency means the concentration at half of the fitted maximal effect.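 On activity, negative = inhibition: plate controls were DMSO only for no effect and full effect of the ATA control for full effect.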 The following applies: EPAC1 Rap1B-BODIPY-GDP exchange, fluorescence; activity, negative = inhibition: at 115 µM (top of the series). The method, boiled down: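 Nucleotide exchange uses 100 nM EPAC1, 250 nM RAP1B-BODIPY-GDP and 50 uM GDP, with compounds in a concentration-titration series. After 5 min at room temperature, fluorescence (480 nm ex/540 nm em) is read every 5 min for 30 min. Data are normalized to control ATA and DMSO.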
Sequence of Rap guanine nucleotide exchange factor 3 (Homo sapiens) (O95398 whole entry, looked up): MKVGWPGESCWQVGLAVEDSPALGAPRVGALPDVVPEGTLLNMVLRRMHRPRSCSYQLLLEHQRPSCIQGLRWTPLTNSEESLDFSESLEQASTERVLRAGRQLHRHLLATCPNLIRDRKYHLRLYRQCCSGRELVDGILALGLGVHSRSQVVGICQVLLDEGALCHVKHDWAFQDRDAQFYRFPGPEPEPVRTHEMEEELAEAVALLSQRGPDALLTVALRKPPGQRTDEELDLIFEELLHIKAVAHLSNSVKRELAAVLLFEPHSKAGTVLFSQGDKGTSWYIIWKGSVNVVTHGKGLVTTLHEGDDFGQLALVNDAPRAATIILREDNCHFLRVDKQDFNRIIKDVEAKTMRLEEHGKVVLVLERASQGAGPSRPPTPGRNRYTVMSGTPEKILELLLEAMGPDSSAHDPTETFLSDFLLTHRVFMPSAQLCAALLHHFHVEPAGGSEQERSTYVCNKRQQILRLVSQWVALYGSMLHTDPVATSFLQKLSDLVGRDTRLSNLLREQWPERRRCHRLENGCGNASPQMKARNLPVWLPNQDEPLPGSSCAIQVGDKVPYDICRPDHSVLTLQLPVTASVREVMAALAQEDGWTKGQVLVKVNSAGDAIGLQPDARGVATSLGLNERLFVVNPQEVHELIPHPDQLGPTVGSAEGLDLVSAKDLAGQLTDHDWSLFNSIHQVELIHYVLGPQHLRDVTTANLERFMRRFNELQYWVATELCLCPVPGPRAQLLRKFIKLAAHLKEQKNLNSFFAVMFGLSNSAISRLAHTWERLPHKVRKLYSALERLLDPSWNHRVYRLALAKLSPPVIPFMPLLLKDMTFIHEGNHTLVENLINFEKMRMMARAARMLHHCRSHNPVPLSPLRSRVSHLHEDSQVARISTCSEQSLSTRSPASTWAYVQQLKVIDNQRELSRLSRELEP
For orientation: Quantitative high-throughput screening tests each substance at several concentrations.

The target is the same in test [4]. The test can be described thus: Confirmatory qHTS for agonist of cAMP-regulated guanine nucleotide exchange factor 3 (EPAC1) (AID 1645881).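 Further: EPAC1 catalysed release of BODIPY-GDP from Rap1B seen as fluorescence loss; 100% = effect of cAMP agonist control; nearly all actives have a fitted effect of over 75% in size.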
In test [5] the target is Rap guanine nucleotide exchange factor 4 (Homo sapiens) (UniProt Q8WZA2). The test can be described thus: Confirmatory qHTS for agonist of cAMP-regulated guanine nucleotide exchange factor 4 (EPAC2) (AID 1645884).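 Further: nucleotide exchange releases bodipy-GDP from Rap1 and this lowers its fluorescence; on the % scale 0 is the no-effect control and ±100 the full control effect; nearly all actives have a fitted effect of over 65% in size.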
Sequence of Rap guanine nucleotide exchange factor 4 (Homo sapiens) (Q8WZA2 whole entry, looked up): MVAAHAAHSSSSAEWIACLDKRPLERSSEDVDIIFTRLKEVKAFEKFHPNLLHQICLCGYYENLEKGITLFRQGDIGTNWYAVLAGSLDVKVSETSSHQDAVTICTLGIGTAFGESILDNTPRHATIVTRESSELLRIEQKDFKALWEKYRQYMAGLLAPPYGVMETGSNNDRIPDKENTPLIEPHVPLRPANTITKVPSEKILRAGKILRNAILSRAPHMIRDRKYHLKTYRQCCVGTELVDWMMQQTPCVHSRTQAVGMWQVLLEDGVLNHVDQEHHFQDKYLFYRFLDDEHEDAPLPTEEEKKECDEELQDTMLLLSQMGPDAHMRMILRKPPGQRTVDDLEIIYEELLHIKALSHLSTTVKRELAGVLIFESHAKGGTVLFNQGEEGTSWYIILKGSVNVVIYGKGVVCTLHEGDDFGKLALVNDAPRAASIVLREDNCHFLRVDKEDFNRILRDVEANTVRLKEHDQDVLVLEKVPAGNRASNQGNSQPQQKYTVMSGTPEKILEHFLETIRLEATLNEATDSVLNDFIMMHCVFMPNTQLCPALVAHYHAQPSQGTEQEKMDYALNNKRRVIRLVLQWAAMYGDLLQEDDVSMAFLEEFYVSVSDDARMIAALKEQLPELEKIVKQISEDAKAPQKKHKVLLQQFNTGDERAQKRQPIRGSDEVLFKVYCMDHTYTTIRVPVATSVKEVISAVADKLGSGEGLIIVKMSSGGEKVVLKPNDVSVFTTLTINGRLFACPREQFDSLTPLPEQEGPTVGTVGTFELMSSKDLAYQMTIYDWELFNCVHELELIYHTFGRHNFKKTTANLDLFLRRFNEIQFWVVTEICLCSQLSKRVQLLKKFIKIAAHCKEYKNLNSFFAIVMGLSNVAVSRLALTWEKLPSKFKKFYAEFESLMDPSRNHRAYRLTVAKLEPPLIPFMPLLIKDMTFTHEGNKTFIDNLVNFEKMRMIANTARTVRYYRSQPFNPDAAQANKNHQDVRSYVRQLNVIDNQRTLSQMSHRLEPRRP
In test [6] the target is Rap guanine nucleotide exchange factor 3 (Homo sapiens) (UniProt O95398). Put plainly: Counterscreen qHTS for antagonist of cAMP-regulated guanine nucleotide exchange factor 3 (EPAC1) (AID 1645888).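 Further: fluorescence loss as bound BODIPY-GDP is released from Rap1B; % of control where 0% means no effect.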 The method, boiled down:
(§1)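 Rap1B–BODIPY-GDP (250 nM) with 50 uM GDP; compounds pin-transferred to 9.74 nM–152 uM final (activator) or from 7.32 nM upwards (inhibitor). Fluorescence Ex/Em 480/540 nm read at 5 and 30 min, then after adding cAMP or buffer, at room temperature.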
(In general: Counterscreens check selectivity or assay interference.)

Test [7] shares this target. The test can be described thus: Counterscreen qHTS for agonist of cAMP-regulated guanine nucleotide exchange factor 3 (EPAC1) (AID 1645889). Further: % of control where 0% means no effect; nearly all actives have a fitted effect of over 40% in size. Summed up: as §1
The target of test [8] is Lysosomal acid glucosylceramidase (Homo sapiens) (UniProt P04062). Put plainly: Glucocerebrosidase-p2 (AID 348; in the data active means potency below about 10 µM; further: potency means the concentration at half of the fitted maximal effect). The following applies: purified GBA, blue fluorogenic substrate, 40 min. The method, boiled down:
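Compounds titrated from 0.6 nM upwards against 0.2 nM enzyme in pH 5.9 citric acid/KH2PO4, taurocholate, tween-20; blue fluorogenic substrate 80 uM, 40 min room temperature, stopped and read Ex 365/Em 440 for AC50.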

The nature of test [9]: AP1 Signaling Pathway (AID 357; active means well fitted curve in either direction with a large enough effect, not every such curve was filed as active;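 further: ME-180 reporter cells stimulated with EGF at its EC50 level; on the % scale 0 is the no-effect control and ±100 the full control effect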). Particulars: ME-180 (cervical carcinoma) AP-1-bla reporter, EGF-induced, beta-lactamase ratio, 5 h; at 7.69 µM (top of the series) unless noted. Summed up: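 Titration-series screen for positive or negative modulators of EC50 EGF-induced signaling in ME-180 cells carrying an AP-1-driven beta-lactamase reporter. After 5 hours at 37 degrees Celsius, CCF4 460nm/530nm emission ratio gave %Activity; AC50 values derived.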

The nature of test [10]: NFAT Signaling Pathway (AID 444; active means well fitted curve in either direction with a large enough effect, not every such curve was filed as active;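 further: carbachol stimulus at about its EC50 of 1 µM final; on the % scale 0 is the no-effect control and ±100 the full control effect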). The following applies: Jurkat NFAT-bla M1, carbachol, beta-lactamase ratio, 5 h; at 7.69 µM (top of the series) unless noted. The method, boiled down:
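Jurkat cells with NFAT-driven β-lactamase reporter and co-expressed M1 receptor, stimulated with carbachol (final 1 uM, ~EC50), compound titration, 5 h at 37 °C. CCF4 loaded 1 h at RT; 460/530 nm ratio gave %activity and AC50.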

Test [11] deals with Glucocorticoid receptor (Homo sapiens) (UniProt P04150). Put plainly: GR-EFC Redistribution (AID 451; calls by dose curve; further: potency means the concentration at half of the fitted maximal effect). Particulars: CHO-K1 GR-EFC translocation, beta-gal luminescence, 2 h. Summed up: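 CHO-K1 cells expressing nuclear EA and GR-ED fragments of b-gal; compounds titrated up to 46 uM final, 2 h at 37 C. GR nuclear translocation read as complemented b-gal luminescence after 1 h RT detection.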
Sequence of Glucocorticoid receptor (Homo sapiens) (P04150 whole entry, looked up, the tested form may be a part): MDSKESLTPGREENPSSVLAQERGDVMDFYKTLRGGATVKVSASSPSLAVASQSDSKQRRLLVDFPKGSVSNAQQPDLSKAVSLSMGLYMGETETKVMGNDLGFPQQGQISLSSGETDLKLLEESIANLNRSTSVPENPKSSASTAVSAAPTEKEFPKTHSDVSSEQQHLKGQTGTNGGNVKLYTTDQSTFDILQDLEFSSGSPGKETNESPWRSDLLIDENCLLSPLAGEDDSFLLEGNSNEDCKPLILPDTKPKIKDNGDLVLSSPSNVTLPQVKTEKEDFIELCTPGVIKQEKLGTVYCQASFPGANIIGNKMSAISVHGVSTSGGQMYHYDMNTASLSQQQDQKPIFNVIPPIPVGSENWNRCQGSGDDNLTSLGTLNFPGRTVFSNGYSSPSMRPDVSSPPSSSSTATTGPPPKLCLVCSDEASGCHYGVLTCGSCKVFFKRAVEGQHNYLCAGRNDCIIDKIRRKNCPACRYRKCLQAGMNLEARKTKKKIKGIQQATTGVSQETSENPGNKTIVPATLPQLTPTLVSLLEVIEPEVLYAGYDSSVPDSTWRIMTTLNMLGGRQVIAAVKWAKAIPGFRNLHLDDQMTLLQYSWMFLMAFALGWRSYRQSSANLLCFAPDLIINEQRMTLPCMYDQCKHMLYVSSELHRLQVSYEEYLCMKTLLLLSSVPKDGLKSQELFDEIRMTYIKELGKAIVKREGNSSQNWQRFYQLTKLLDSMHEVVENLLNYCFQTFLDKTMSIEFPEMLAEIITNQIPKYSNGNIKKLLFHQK

In test [12] the target is Mitogen-activated protein kinase 10 (Mus musculus) (UniProt Q61831). Put plainly: JNK3 AlphaScreen Assay (AID 530; active means well fitted curve in either direction with a large enough effect, not every such curve was filed as active;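 further: kinase came from lysate of stimulated human HepG2 cells; signal reports phosphorylation of biotinylated GST-cJun 1-79 at Ser73 with 10 µM ATP; on the % scale 0 is the no-effect control and ±100 the full control effect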). Summed up:
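qHTS format: compounds tested as titrations against IL-1beta/TNF-alpha-activated HepG2 lysate JNK3 with biotin-GST-cJun substrate and 10 uM ATP at room temperature. Loss of anti-phospho-cJun AlphaScreen signal indicates inhibition.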

Test [13] has as its target 3',5'-cyclic-AMP phosphodiesterase 4B (Homo sapiens) (UniProt Q07343). Put plainly: qHTS Assay for Inhibitors of PDE-IV (AID 607; active means well fitted activation curve with a large enough effect in the main read-out, with a control signal flat, not every such curve was filed as active; further: % of control where 0% means no effect). Summed up:
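ACTOne HEK293 cells carry a modified cAMP-gated CNG channel and express endogenous PDE4; plated 1000 cells/well, compounds up to 22.9 uM final. Membrane-potential dye fluorescence (ex 535/em 590) was read; parental cells received 10 uM forskolin + 100 uM RO 20-1724.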

In test [14] the target is Cytochrome P450 1A2 (Homo sapiens) (UniProt P05177). The test can be described thus: p450-cyp1a2 (AID 410; calls by dose curve; further: potency means the concentration at half of the fitted maximal effect). The method, boiled down: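 Human CYP1A2 (20nM) demethylated Luciferin-ME at its Km (100uM) in 100mM KPO4. After 10 min compound preincubation, NADPH regeneration ran the reaction 60 min at room temperature. Luciferin was read by luminescence, normalized to 57 uM furafylline.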
Sequence of Cytochrome P450 1A2 (Homo sapiens) (P05177 whole entry, looked up): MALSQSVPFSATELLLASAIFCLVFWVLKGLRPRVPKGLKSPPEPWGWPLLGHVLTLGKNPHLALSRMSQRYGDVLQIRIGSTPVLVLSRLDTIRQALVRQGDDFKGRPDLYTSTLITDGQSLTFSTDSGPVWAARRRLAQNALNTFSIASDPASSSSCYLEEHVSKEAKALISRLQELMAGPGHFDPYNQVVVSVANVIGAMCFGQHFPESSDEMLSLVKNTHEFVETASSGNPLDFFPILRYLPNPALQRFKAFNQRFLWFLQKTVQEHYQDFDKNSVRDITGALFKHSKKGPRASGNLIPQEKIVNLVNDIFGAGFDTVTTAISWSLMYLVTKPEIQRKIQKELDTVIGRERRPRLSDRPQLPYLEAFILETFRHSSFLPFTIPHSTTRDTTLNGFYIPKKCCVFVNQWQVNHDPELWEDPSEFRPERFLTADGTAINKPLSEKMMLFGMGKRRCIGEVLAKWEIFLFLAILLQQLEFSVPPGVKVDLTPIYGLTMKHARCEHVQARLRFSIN

In test [15] the target is Cytochrome P450 2C9 (Homo sapiens) (UniProt P11712). The test can be described thus: qHTS Assay for Inhibitors and Substrates of Cytochrome P450 2C9 (AID 883). Further: on the % scale 0 is the no-effect control and ±100 the full control effect; nearly all actives have a fitted effect of over 60% in size. The method, boiled down:
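10nM CYP2C9 + 100uM Luciferin-H (=KM), 25mM KPO4; cpd 10 min 37C; NADPH regen, 60 min 37C; stop/detect with P450 Glo-Buffer 20 min; luminescence. Norm. to 57uM sulphaphenazole as full inhibition.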

The target in test [16] is Cytochrome P450 3A4 (Homo sapiens) (UniProt P08684). Put plainly: qHTS Assay for Inhibitors and Substrates of Cytochrome P450 3A4 (AID 884). Further: nearly all actives have a fitted effect of over 50% in size. Further: potency means the concentration at half of the fitted maximal effect. Summed up: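 20 nM human CYP3A4 with 25 uM Luciferin-PPXE (at KM) in 200 mM KPO4, preincubated 10 min with compound; NADPH regeneration started a 60 min RT reaction. Luciferin detected by luminescence, normalized to 57 uM ketoconazole as full inhibition.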
Sequence of Cytochrome P450 3A4 (Homo sapiens) (P08684 whole entry, looked up): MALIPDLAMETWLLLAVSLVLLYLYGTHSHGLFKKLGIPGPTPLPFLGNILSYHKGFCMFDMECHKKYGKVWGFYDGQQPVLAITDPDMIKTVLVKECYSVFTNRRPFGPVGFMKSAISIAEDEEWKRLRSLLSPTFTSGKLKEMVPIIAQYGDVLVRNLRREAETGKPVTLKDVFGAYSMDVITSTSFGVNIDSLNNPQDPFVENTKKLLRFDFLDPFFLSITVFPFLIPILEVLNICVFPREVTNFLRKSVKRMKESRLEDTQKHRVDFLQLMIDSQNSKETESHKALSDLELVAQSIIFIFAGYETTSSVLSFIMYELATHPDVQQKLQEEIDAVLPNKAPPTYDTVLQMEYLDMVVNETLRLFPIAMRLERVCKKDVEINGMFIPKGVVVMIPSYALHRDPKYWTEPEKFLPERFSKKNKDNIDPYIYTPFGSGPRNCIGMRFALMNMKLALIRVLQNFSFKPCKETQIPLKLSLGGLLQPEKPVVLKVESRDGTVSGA

Test [17] deals with Cytochrome P450 2D6 (Homo sapiens) (UniProt P10635). Put plainly: qHTS Assay for Inhibitors and Substrates of Cytochrome P450 2D6 (AID 891).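 Further: luciferin methyl ether substrate demethylated by CYP2D6 with NADPH regeneration; on the % scale 0 is the no-effect control and ±100 the full control effect; nearly all actives have a fitted effect of over 60% in size.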 The method, boiled down:
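Human CYP2D6 (5 nM) with 30 uM Luciferin-ME EGE (at Km) in 100 mM KPO4, compound preincubated 10 min, then NADPH regeneration system for 60 min at room temperature. Luciferin read by luminescence; normalized to 1.43 uM quinidine.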

Test [18] deals with Cytochrome P450 2C19 (Homo sapiens) (UniProt P33261). Put plainly: qHTS Assay for Inhibitors and Substrates of Cytochrome P450 2C19 (AID 899). Further: potency means the concentration at half of the fitted maximal effect; nearly all actives have a fitted effect of over 60% in size. Summed up: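 Luminescent read-out of luciferin formed from Luciferin-H EGE (10uM, equal to KM). Enzyme 5nM in 50mM KPO4; compound added, 10 min at 37C, then NADPH regenerating system for 60 min at 37C. Full inhibition defined by 57uM ketoconazole.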

Test [19] has as its target Ubiquitin carboxyl-terminal hydrolase 1 (Homo sapiens) (UniProt O94782). Put plainly: Inhibitors of USP1/UAF1: Pilot qHTS (AID 504865). Further: nearly all actives have a fitted effect of over 35% in size. Further: potency means the concentration at half of the fitted maximal effect. The method, boiled down:
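Enzyme-free wells gave the negative control, while test wells held 1nM USP1/UAF1 preincubated with compound for 15 min at room temperature. Ub-Rho at 150nM final started the reaction, and fluorescence at 480/540 nm was recorded kinetically.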

A short description of test [20]: Confirmation and Secondary Assay for Modulators of Hemoglobin Beta Chain Splicing at IVS2 654 locus (AID 910).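 Further: HeLa cells stably carrying EGFP split by mutant beta-globin IVS2-654 intron; % of control where 0% means no effect.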 The method, boiled down: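 HeLa cells stably expressing EGFP interrupted by β-globin IVS2-654 intron, seeded overnight in Opti-MEM/2% FCS, then treated 2 days at 37 °C. Restored splicing read as total peak GFP intensity per well by laser scanning cytometry (488 nm excitation, 500–520 nm emission); 500 nM antisense PNA as control.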

Test [21] in a line: Confirmation and Secondary Assay for Modulators of Hemoglobin Beta Chain Splicing at IVS2 705 locus (AID 930).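 Further: HeLa cells stably expressing the EGFP-705 splicing reporter; GFP fluorescence per well restored by corrected splicing of the IVS2-705 intron in EGFP; % of control where 0% means no effect.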 The method, boiled down: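 Secondary splice-site specificity test uses HeLa expressing CMV-driven EGFP interrupted by IVS2-705; cells were treated 2 days at 37C with 500 nM antisense PNA as positive control.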
Test [22] concerns the target DNA dC->dU-editing enzyme APOBEC-3G (Homo sapiens) (UniProt Q9HC16). The test can be described thus: qHTS for inhibitors of Vif-A3G interactions: Validation (AID 588379). Further: 0% is about no effect. Summed up: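 HeLa cells stably expressing Vif and A3G-eYFP, 700 cells/well, incubated overnight at 37 deg C, then exposed to compound overnight at 37 deg C. Inhibition of Vif-mediated degradation read as increased yellow fluorescence (Ex 488/Em 500-530) by laser-scanning cytometry.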

The target in test [23] is Tumor susceptibility gene 101 protein (Homo sapiens) (UniProt Q99816). The test can be described thus: qHTS Assay for Iinhibitors of HIV-1 Budding by Blocking the Interaction of PTAP/TSG101: Hit Validation (AID 651600). Further: potency means the concentration at half of the fitted maximal effect; nearly all actives have a fitted effect of over 70% in size. Summed up: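 Measuring PTAP–Tsg101 interaction by FP: protein at 10 uM and fluorescent peptide at 50 nM (final), buffer 10 mM HEPES pH 7.5 with 0.15 M NaCl, 3 mM EDTA, 0.1 mM TCEP, 0.01% Tween 20; 20 min incubation, r.t.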

For test [24], the target named is Rap guanine nucleotide exchange factor 4 (Homo sapiens) (UniProt Q8WZA2). Put plainly: Confirmatory qHTS for antagonist of cAMP-regulated guanine nucleotide exchange factor 4 (EPAC2) (AID 1645885). Further: nearly all actives have a fitted effect of over 25% in size.

From PubChem BioAssay (NCATS) come the findings set out here.

Values without a mark were called inactive. Records with an inconclusive call do not appear. Calls of active or inactive are those of the source. Unless noted, the call rests on the fitted dose curve; in most records, active means well fitted curve in the direction sought with a large enough effect; inconclusive means small, poorly fitted or top-dose-only effect, or another doubt; inactive means no such curve, though single readings can be large; an effect the other way counts as inactive or inconclusive.

Sequence of Ubiquitin carboxyl-terminal hydrolase 1 (Homo sapiens) (O94782 whole entry, looked up): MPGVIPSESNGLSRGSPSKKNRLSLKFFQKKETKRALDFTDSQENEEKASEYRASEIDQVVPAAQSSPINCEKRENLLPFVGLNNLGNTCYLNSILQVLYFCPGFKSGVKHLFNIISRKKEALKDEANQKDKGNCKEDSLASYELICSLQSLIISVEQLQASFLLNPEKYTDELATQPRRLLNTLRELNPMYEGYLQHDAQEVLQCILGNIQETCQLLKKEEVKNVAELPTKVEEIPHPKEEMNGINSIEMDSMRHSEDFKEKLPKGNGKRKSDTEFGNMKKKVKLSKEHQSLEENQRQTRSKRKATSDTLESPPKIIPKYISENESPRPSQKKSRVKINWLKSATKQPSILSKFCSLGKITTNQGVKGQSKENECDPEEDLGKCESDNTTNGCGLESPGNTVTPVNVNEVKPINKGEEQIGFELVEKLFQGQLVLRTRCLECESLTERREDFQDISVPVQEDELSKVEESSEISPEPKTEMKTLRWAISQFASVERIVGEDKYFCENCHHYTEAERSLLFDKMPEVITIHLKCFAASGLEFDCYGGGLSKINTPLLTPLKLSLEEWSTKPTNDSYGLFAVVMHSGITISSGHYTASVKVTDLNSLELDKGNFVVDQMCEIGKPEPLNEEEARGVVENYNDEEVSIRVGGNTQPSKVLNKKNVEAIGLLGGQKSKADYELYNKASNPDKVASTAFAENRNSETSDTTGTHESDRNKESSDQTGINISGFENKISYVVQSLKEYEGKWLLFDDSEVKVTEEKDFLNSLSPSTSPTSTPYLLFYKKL
Sequence of Cytochrome P450 2C9 (Homo sapiens) (P11712 whole entry, looked up): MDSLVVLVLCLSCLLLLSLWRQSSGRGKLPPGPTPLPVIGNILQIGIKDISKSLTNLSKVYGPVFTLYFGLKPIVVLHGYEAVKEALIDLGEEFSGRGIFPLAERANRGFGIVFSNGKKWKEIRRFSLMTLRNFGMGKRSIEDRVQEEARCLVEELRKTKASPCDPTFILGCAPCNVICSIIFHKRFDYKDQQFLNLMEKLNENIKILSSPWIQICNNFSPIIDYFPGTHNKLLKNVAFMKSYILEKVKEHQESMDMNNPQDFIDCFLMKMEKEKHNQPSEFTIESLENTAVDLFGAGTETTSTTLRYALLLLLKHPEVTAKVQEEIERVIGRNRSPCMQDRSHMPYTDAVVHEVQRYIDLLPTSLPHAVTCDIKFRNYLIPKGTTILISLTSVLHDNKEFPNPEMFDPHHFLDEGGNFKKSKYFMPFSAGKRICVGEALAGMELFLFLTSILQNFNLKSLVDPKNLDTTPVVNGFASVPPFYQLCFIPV

With `COCCCNC(=O)C(C#N)c1nc2ccccc2nc1N1CCN(Cc2ccccc2)CC1` (stereo not drawn), the molecule was called inactive in [1]. The values for the Potency in [2] and in test [3] were more than 20.6 µM and 75.7 µM (active), respectively. In addition, the Potency entry in [4], in test [5], in test [6] and in test [7] was “inactive” in each case.
Regarding `O=C(N/N=C/c1ccccc1O)c1ccc2c(c1)OCO2`, the Potency entry in test [3], in test [4], in test [5], in test [6] and in [7] was “inactive” in each case.
Turning to `COc1ncc2nc(-c3ccccc3)c(=O)n(Cc3cccs3)c2n1`, the figures for the Potency in test [8], in test [2] and in [11] were more than 11.4 µM, more than 9.22 µM and more than 46 µM, respectively. In addition, the values for the activity change, negative = inhibition in test [9] and in [10] were 3.51% and -14.6%, respectively. The molecule was called inactive in [1]. Also, the Potency entry in [12] and in test [13] was “inactive” each time.
`Cc1ccccc1-c1ccc2ncnc(N3CCOCC3)c2c1`: the activity change, negative = inhibition was -27.7% in test [9], 20.5% in [10] and -24.2% [at 2.29 µM] in test [15]. For the same molecule, the Potency in test [14] is 1.26 µM (active); in test [2], more than 46 µM; in [11], more than 46 µM; in test [18], 1.58 µM (active). The Potency result in test [12], in [16], in test [17] and in test [19] was “inactive” each time.
For `COc1cc(C)c2c(=O)cc(-c3ccccc3)oc2c1`, the Potency in test [16] is 12.6 µM (active). Besides, the Potency entry in test [20] and in test [21] was “inactive” in each case.
For the molecule `CC(=O)Oc1c2c(c3c(c1CC=C(C)C)O[C@@]14C(=CC5CC1C(C)(C)OC4(C/C=C(\C)C(=O)O)C5=O)C3=O)OC(C)(CCC=C(C)C)C=C2` (stereo partly drawn), the Potency entry in [20] and in test [21] was “inactive” throughout. Further, in test [19], the Potency is 31.6 µM (active).
For the molecule `COc1ccc(C2OCC3(COC(C)=O)C(C)C=C(C)C2C3C)cc1` (stereo not drawn), the call in test [22] was inactive.
As to `Oc1ccc2ccccc2c1-c1sc(Nc2ccccc2)n[n+]1-c1ccc(F)cc1`, the Potency in test [23] was 10.3 µM (active).
On to `COc1ccc(CCNC(=O)CCCn2c(SCC(N)=O)nc3cc4c(cc3c2=O)OCO4)cc1OC`, for which the Potency entry in test [3], in test [4] and in test [6] was “inactive” each time. Besides, the outcome in test [24] was “inactive [at 12.7 µM]”.
